Measurements taken from the supplement of paper PMC10338343.
± gives the standard deviation.

The sequences below were run on EfPiwi piRISC loaded with L1MC piRNA (26 nt) (assay: pre-steady-state target cleavage rate (min^-1); auxiliary factor: none (no Gtsf1); guide: L1MC piRNA 5'p-UAACUAAAUACUAUGCAAGCUGUAGG; MIWI and MILI are mouse PIWI proteins and EfPiwi is from a freshwater sponge; tags in brackets are library labels; higher = faster piRNA-guided slicing of the target).
Procedure: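 Cleave-'n-Seq: a library of target RNAs (target site in constant flanks) at […] was incubated with 1 nM active freshwater sponge Ephydatia fluviatilis Piwi piRISC (synthetic 5'-monophosphorylated piRNA guide) with or without 500 nM EmGtsf1 at 33 °C for 1 min to 16 h. Uncleaved targets were sequenced and the pooled three trials fitted to a burst-and-steady-state model to give the pre-steady-state cleavage rate (min^-1). Sequence is the target site only. Fits with R² ≤ 0 are excluded.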

Row | Sequence | pre-steady-state target cleavage rate
1 | UCCUGGAUGUCGAACGUAUGUAUUUAUUA | < 0.0001
2 | UCCUGGAUGUCGAACGUUAGUAAUUAGUAA | < 0.0001
3 | UCCUGGAUGUCCUUGCAUAGUUUUUACUUA | < 0.0001
4 | UCCUGGAUGUCCUUGCAUAGUUUUUAGUAA | < 0.0001
5 | UCCUGGAUGUCCUUGCAUAGUAAUUACUUA | < 0.0001
6 | UCCUGGAUGUCGAACGAUAGUAUUUAGAAA [g4:g14:cont:t1A] | < 0.0001
7 | UCCUCCUACAGCUUGCAUAGUAUUGUAGUUA | < 0.0001
8 | UCCUGGAUCAGCUUGCAUAGUAUUUACUUA | < 0.0001
9 | UCCUGGAUCUGCUUGCAUAGUAUAUAGUUA | 0.011 ± 0.0069
10 | UCCUGGAUGUCGAACGUAUGUAUAUUAGUUA | < 0.0001
11 | UCCUGGAUGUCGAAGCUAUAGUAUUUAGUUA | < 0.0001
12 | UCCUGGAUGUGCAUGCAUAGUAUUUAGAUA | < 0.0001
13 | UCCUCCUACAGCUUCCAUAGUAUAUAGUUA | < 0.0001
14 | UCCUGGAUGUCGAAGCAAAGUAUUUAGAUA | < 0.0001
15 | UCCUGGAACAGCUUGCAUCGUAUUUAGUUA | 0.00791 ± 0.0048
16 | UCCUGGAUGUGCUUGCAUACAUUUUAGUAA | < 0.0001
17 | UCCUGGAUGUCGAACGUAUGAAUUUAGAUA | < 0.0001
18 | UCCUGGAUCAGCUUGCAUAGUACUUAGUUA | 0.0113 ± 0.0052
19 | UCCUGCAUGAGCUUGCAUAGUAUUUAGAAA | < 0.0001
20 | UCCUCCUACAGCUUGCAAUCUAUUUUCAAA | < 0.0001

Row | Sequence | pre-steady-state target cleavage rate
21 | UCCUCCUACAGGAUGCAUAGUAUUUUCAAA | < 0.0001
22 | UCCUGGAUGUCGUUGCAUAGUAUAUAGAUA | < 0.0001
23 | UCCUGCUACAGCUUGCAUAGUAUUAUGAAA | < 0.0001
24 | UCCUGGAACACCUUGCAUAGUAUUUUCAAA | < 0.0001
25 | UCCUGGAUGUCCUUCGAUAGUAUUUAGUUA | < 0.0001
26 | UCCUGGAUGUCGAAGCAUAGUAUUUGUUA | < 0.0001
27 | UCCUGGAUGUCGAUGCAUACUUUUUAGUUA | < 0.0001
28 | UCCUGGAUCAGCUUGCAUAGUAUAUAGUUA | 0.0117 ± 0.0058
29 | UCCUGCUACAGCUUGCAUACAUAAAUCAAA [g12:g25:cont:t1A] | < 0.0001
30 | UCCUGGAUCAGCUUGCAUAGUGUUUAGUUA | 0.00696 ± 0.0045
31 | UCCUGGAUGUCGAACGUAUGAUUUAGUUA | < 0.0001
32 | UCCUGGAACAGCUUGCUAUCAUAAAUCAAA [g15:g23:cont:t1A] | < 0.0001
33 | UCCUGGUUACAGCUUGCAUAGUAUUUAGUUA | 0.00968 ± 0.0057
34 | UCCUGGAUGUCGAUCCAUAGUAUUUACUUA | < 0.0001
35 | UCCUCGUACAGCUUGCAUAGAAUUUAGUUA | 0.00853 ± 0.0037
36 | UCCUGGAUGUCGAACGUAUCUAUUUACAUA | < 0.0001
37 | UCCUGGAUGUCGAAGCAUAGUAUUUAGGUA | < 0.0001
38 | UCCUGGAUGUCGAACGUAAUGUAUUUAGUUA | < 0.0001
39 | UCCUGGAACAGCUUGGAUUGUAUUUAGUUA | < 0.0001
40 | UCCUGGAACAGCUUCCAUAGUAUUUACUUA | < 0.0001
